{"source": "PubChem BioAssay AID504651", "about": "(National Center for Advancing Translational Sciences (NCATS), 2011)", "note": "The campaign covered roughly 360,000 compounds. About 130 (0.036%) were called active. For the sample, actives were picked, then their nearest neighbours and some compounds at random. Values without a mark were called inactive. Rule as the data show it: active = potentiation above about 30%; inactive = the rest."}
{"target": "D(1A) dopamine receptor (Homo sapiens) (UniProt P21728)", "sequence (P21728 whole entry, looked up)": "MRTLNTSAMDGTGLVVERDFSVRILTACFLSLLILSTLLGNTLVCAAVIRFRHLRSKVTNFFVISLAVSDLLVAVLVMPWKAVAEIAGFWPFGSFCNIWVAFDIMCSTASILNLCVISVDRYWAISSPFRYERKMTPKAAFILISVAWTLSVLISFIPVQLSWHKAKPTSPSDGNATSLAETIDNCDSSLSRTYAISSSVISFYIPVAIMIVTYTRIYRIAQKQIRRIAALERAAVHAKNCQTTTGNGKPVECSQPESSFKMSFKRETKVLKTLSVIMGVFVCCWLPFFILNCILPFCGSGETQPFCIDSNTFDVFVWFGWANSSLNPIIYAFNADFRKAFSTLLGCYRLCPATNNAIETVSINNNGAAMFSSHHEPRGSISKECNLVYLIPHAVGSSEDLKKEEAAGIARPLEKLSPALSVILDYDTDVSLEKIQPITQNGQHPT", "test": "Potentiators of Human D1 Dopamine Receptor: qHTS; also: 0% is about no effect", "conditions": "HEK293 TREx D1 cells, calcium flux, dopamine EC20 potentiation; at 10 µM; hits give high values", "units": {"potentiation": "%"}}
{"smiles": "CCS(=O)(=O)c1nc(S(=O)(=O)c2ccc(C)cc2)c(NCc2ccc(Cl)cc2)s1", "potentiation": -2.95}
{"smiles": "CCOC(=O)c1c(NC(=O)/C=C/c2ccc(OC)cc2)sc2c1CCC(C)C2", "note": "(configuration not stated)", "potentiation": 0.15}
{"smiles": "N#CN1CCC(NS(=O)(=O)c2cccc(F)c2)C1", "note": "(configuration not stated)", "potentiation": -6.75}
{"smiles": "CCOc1ccc(OCC)c(NC(=O)c2c(C)nn(-c3ccccc3)c2-n2cccc2)c1", "potentiation": -0.5}
{"smiles": "CCN(CCCNC(=O)Cn1ncc2c3ccccc3n(C)c2c1=O)Cc1ccccc1", "potentiation": -1.8}
{"smiles": "CCOc1ccc(C2CC(=O)c3c([nH]c(C(=O)OCc4ccccc4)c3C)C2)cc1", "note": "(configuration not stated)", "potentiation": -3.65}
{"smiles": "O=C1Cc2cc(S(=O)(=O)Nc3ccc(OC(F)(F)F)cc3)cc3c2N1CCC3", "potentiation": 1.65}
{"smiles": "Cc1ccc(NC(=O)C2CCN(S(=O)(=O)c3cc(-c4noc(C)n4)ccc3C)CC2)c(C)c1", "potentiation": -4.05}
{"smiles": "O=C(c1cnn(-c2ccc(F)cc2)c1-n1cccc1)N1CCN(c2ccc(F)cc2)CC1", "potentiation": -1.95}
{"smiles": "CCc1ccc(N2C(=O)CN(S(=O)(=O)CC)CC2(C)C(=O)NC2CCCCC2)cc1", "note": "(configuration not stated)", "potentiation": -0.1}
{"smiles": "CC(C)CNc1ncnc2c1nnn2C", "potentiation": 2.3}
{"smiles": "O=C(CSc1n[nH]c(-c2ccccc2)n1)N1CCCCC1", "potentiation": 2.7}
{"smiles": "Cc1ccc(Cn2ncc3c4sc(C)cc4n(C)c3c2=O)c(C)c1", "potentiation": 0.9}
{"smiles": "CCC1=Nc2cc(C(=O)NCCCOC(C)C)ccc2Sc2ccc(C)cc21", "potentiation": 3.75}
{"smiles": "Cc1cc2c(cc1S(=O)(=O)CCC(=O)Nc1ccc(OC(F)(F)F)cc1)OCC(=O)N2", "potentiation": -3.35}
{"smiles": "Cc1c(C(=O)Nc2cccc(Cl)c2)oc2ccc(S(=O)(=O)N3CCOCC3)cc12", "potentiation": -2.25}
{"smiles": "CCc1ccc(NS(=O)(=O)c2ccc3[nH]cc(C(=O)NCCc4cccc(C)c4)c(=O)c3c2)cc1", "potentiation": 2.6}
{"smiles": "Cc1ccc(-n2ncc(C(=O)N(C)Cc3ccccc3)c2-n2cccc2)cc1", "potentiation": -0.5}
{"smiles": "Cc1ccc(CN2COc3cc(C)c4c(oc(=O)c5ccccc54)c3C2)cc1", "potentiation": -0.2}
{"smiles": "CCCCn1c(=O)c2oc3ccccc3c2n(CC(=O)Nc2ccccc2OC)c1=O", "potentiation": 1.65}
{"smiles": "Cc1cccc(C(=O)N2c3nc(-c4ccco4)nn3C3(CCCCC3)[C@@H]3CCCC[C@@H]32)c1", "potentiation": -0.1}
{"smiles": "Cc1cc(F)ccc1NC1(c2ccccc2)C(=O)c2ccccc2C1=O", "potentiation": -5.75}
{"smiles": "Cc1ccccc1C(=O)Nc1nnc(S(=O)(=O)N(C)c2ccc(Cl)cc2)s1", "potentiation": -0.45}
{"smiles": "COc1cccc(C(=O)Nc2ccc(-c3cc(C(F)(F)F)nn3-c3ccccc3)cc2)c1", "potentiation": -4.85}
{"smiles": "CCOC(=O)c1c(C)n(S(=O)(=O)c2ccc(C)cc2C)c2ccc(NS(=O)(=O)c3ccc(C)cc3C)cc12", "potentiation": -1.05}
{"smiles": "COc1ccc(CCNc2nc(-c3ccc(Cl)cc3)cc(C(F)(F)F)n2)cc1OC", "potentiation": 0.65}
{"smiles": "Cc1cc2c(s1)c1cnn(Cc3cc(F)c(Cl)cc3Cl)c(=O)c1n2C", "potentiation": -0.95}
{"smiles": "Cc1ccc(S(=O)(=O)N2CCC(C(=O)Nc3cc(C)ccc3C)CC2)cc1", "potentiation": -2.85}
{"smiles": "Cc1ccc(CNC(=O)CCc2c(C)nc3c(c(C)nn3-c3ccccc3)c2C)cc1", "potentiation": -2.25}
{"smiles": "COc1ccc(N2CCN(S(=O)(=O)CCNC(=O)C(c3ccccc3)c3ccccc3)CC2)cc1", "potentiation": -0.4}
{"smiles": "COC(=O)c1c(NC(=O)C(C)Oc2ccc(Cl)c(C)c2)sc(C)c1C", "note": "(configuration not stated)", "potentiation": 0.65}
{"smiles": "COc1cccc(-c2nnc(SCC(=O)N3CCC(C)CC3)o2)c1", "potentiation": -1.7}
{"smiles": "Cc1ccccc1CNC(=O)CCc1cn(Cc2ccccc2C)c2ccccc12", "potentiation": -5.7}
{"smiles": "Cc1ccc(C)c(Cn2c(C(=O)O)c(CNCc3cccs3)c3ccccc32)c1", "potentiation": 19.9}
{"smiles": "COc1ccc(Cc2nc3ccc(C(=O)NCc4ccccc4C)cc3o2)cc1", "potentiation": -2.05}
{"smiles": "O=C(Cc1ccc(Cl)cc1)NCC(c1cccs1)S(=O)(=O)c1ccc(Cl)cc1", "note": "(configuration not stated)", "potentiation": -0.5}
{"smiles": "CC(=O)c1ccc(NC(=O)CSc2nc(-c3ccccc3F)nc3c2c(=O)n(C)c(=O)n3C)cc1", "potentiation": -0.45}
{"smiles": "CCSc1nnc(NC(=O)c2cc(=O)c3cc(C)c(C)cc3o2)s1", "potentiation": 0.15}
{"smiles": "COC(=O)c1ccccc1NC(=O)c1ccc(C#N)cc1", "potentiation": 3.5}
{"smiles": "O=C(Cn1c(=O)n(Cc2cccs2)c(=O)c2cccnc21)Nc1ccc(F)cc1", "potentiation": -2.6}
{"smiles": "COc1ccc(-c2cccc(NS(=O)(=O)c3cc(C)c(OC)c(C)c3C)c2)nn1", "potentiation": -2.1}
{"smiles": "Cc1ccc(SCC(=O)Nc2ccc3oc(-c4ccccc4C)nc3c2)cc1", "potentiation": -0.2}
